Hits are enriched below; roughly 2.4% of the tested compounds scored in any of these assays.
PINK1 modulator: modulators of PINK1 expression. PINK1 immunofluorescence, high-content cytometry, 24 h. Potency, µM (highest dose often 76.6 µM), inactives show at the top dose activation (PINK1 increase), hits mostly activators. actives 0.2% (n = 410,000). AID 624263; active = well fitted activation curve with a large enough effect; inconclusive = small, poorly fitted or top-dose-only effect; cell line not stated here; note: % of control where 0% means no effect; nearly all actives have a fitted effect of over 65% in size
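Fluorescence from anti-PINK1 antibody, together with nuclear and cell stains, was scanned on a laser-scanning cytometer. Before staining, stable-line cells were incubated 24 hours with compounds at 5 concentrations; primary antibody 12 h at 10 degrees C.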
Nrf2 ARE act: Nrf2 pathway activation; AREc32 ARE-luciferase reporter (MCF7-derived line), luminescence, 24 h; Potency, µM (doses to about 46.1 µM), inactives show at the highest dose activation, actives largely listed as activators; actives 0.31% (n = 410,000); AID 624171; note: % of control where 0% means no effect; nearly all actives have a fitted effect of over 65% in size
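AREc32 cells carrying an ARE-driven firefly luciferase, 1000 cells/well in OPTI-MEM with 5% FBS, dosed after overnight attachment and incubated 24 hr at 37 deg C. Steady-Glo luminescence read after 30 min at RT.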
Epigenetic derep: epigenetic control regulation, reporter derepression; murine LDR cells, GFP reporter derepression, 30 h; Potency, µM (highest dose often 53.9 µM), for inactives: at the highest dose GFP activation, usual class: activators; actives 0.2% (n = 280,000); note: % of control where 0% means no effect; nearly all actives have a fitted effect of over 60% in size
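Derepression of a silenced CMV-GFP reporter in murine LDR cells is scored by enumerating GFP-positive cells with a laser-scanning microplate cytometer after 30 hours of treatment at 37 C.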
A549 tox: counter-screen for Nrf2 inhibitors: cytotoxicity in A549 cells; actives 0.16% (n = 390,000); Potency, µM (titrated, usually from 46 µM), for inactives: at the highest dose activity change, negative = cytotoxicity, hits mostly inhibitors; A549 ARE-Fluc cells, CellTiter-Fluor viability, 18-24 h; note: % is set by controls: 0 for no effect and ±100 for the full control effect
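A549 ARE-Fluc cells in 5% FBS OPTI-MEM, 5000 cells/well, rested 2 h then exposed to compounds in concentration-response for 18-24 h at 37 °C. Viability by CellTiter-Fluor fluorescence (Ex 405/Em 525) after 30 min; luciferase luminescence (BugLite, 15 min, RT) read afterwards.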
Nrf2 inh: Nrf2 pathway inhibition | A549 ARE-Fluc reporter, luciferase luminescence, 18-24 h | Potency, µM (highest dose often 46 µM), without a hit: at the top dose activity change, negative = inhibition, hits mostly inhibitors | actives 2.1% (n = 360,000) | AID 504444; note: % is set by controls: 0 for no effect and ±100 for the full control effect; nearly all actives have a fitted effect of over 60% in size
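Reporter: ARE-Fluc in A549. Exposure: 18-24 h, 37 °C, 5% CO2, 5% FBS OPTI-MEM. Readouts: fluorescent cytotoxicity (CellTiter-Fluor), then luminescent Nrf2 signal after BugLite.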
Numbers without * were called inactive; [ ] = dose if it differs, or a comment. Unless noted, calls come from the whole dose curve; as a rule, active = well fitted curve in the direction sought with a large enough effect; inconclusive = small, poorly fitted or top-dose-only effect, or another doubt; inactive = no such curve, though single readings can be large; an effect the other way counts as inactive or inconclusive. Potency is the fitted concentration of half-maximal effect.

`Cc1ccc(NC(=O)c2c(NC(=O)C(F)(F)F)sc3c2CCCCC3)cc1` gave PINK1 modulator inconclusive, Nrf2 ARE act -1%, Epigenetic derep -2%, A549 tox inconclusive and Nrf2 inh 2.6µM*.
COc1ccc(NC(=O)c2oc3ccccc3c2NC(=O)c2ccco2)cc1 was read as PINK1 modulator 11%[38.3 µM], Nrf2 ARE act 0%, Epigenetic derep 6%, A549 tox -7% and Nrf2 inh 1.6µM*.
For Cc1ccc(C(=O)Nc2nc(-c3ccccn3)cs2)o1 the results were PINK1 modulator 1%, Nrf2 ARE act 2%, Epigenetic derep 0%, A549 tox 1% and Nrf2 inh -26%.
`Cn1cc(C(=O)O)c(=O)c2cc(S(=O)(=O)N3CCCCC3)ccc21` gave PINK1 modulator 1%, Nrf2 ARE act 5%, Epigenetic derep 1% and A549 tox 6%.
`CC(=O)c1ccc(NC(=O)CSc2nc(=O)n(CCN3CCOCC3)c3c2CCC3)cc1` gave PINK1 modulator -1%, Nrf2 ARE act 3%, A549 tox 1% and Nrf2 inh -1%.
Screening CC1(c2ccc(OCC#N)cc2)C=C(c2ccc(OCC#N)cc2)n2nc(C(F)(F)F)nc2N1 (stereo unspecified) returned PINK1 modulator -4%, Nrf2 ARE act 11%, Epigenetic derep 0%, A549 tox inconclusive and Nrf2 inh 23µM*.
Screening CCn1cnc2c(Nc3cc(F)cc(F)c3)nc(C#N)nc21 returned PINK1 modulator 1%, Nrf2 ARE act 7%, A549 tox -17% and Nrf2 inh inconclusive.
`Cc1ccc(C(c2nnnn2Cc2ccccc2)N2CCN(Cc3ccncc3)CC2)cc1` (stereo unspecified) gave PINK1 modulator -1%, A549 tox 0% and Nrf2 inh 19%.
For COCCCn1c(C)nc2c(c1=O)c1nc3ccccc3nc1n2CCc1ccccc1 the results were PINK1 modulator 7%, Nrf2 ARE act -1%, Epigenetic derep -1%, A549 tox -11% and Nrf2 inh 8.2µM*.
Screening COc1ccc(NS(=O)(=O)c2ccc(N3CCOCC3)c(NC(=O)c3ccc(F)cc3)c2)cc1 returned PINK1 modulator 2%, Nrf2 ARE act 0%, Epigenetic derep -1%, A549 tox -10% and Nrf2 inh 9.2µM*.
CC(C)(C)OC(=O)NCCCCCNC(=O)c1[nH]cnc1C(=O)N[C@@H](CCCCNC(=O)OC(C)(C)C)C(=O)OC(C)(C)C was read as PINK1 modulator 0%, Nrf2 ARE act -1%, Epigenetic derep 0%, A549 tox -12% and Nrf2 inh 23µM*.
COC(=O)c1c(NC(NC(C)=O)C(Cl)(Cl)Cl)sc2c1CCCC2 (stereo unspecified) was read as PINK1 modulator 18%, Nrf2 ARE act 7%, Epigenetic derep 1%, A549 tox 1% and Nrf2 inh 21µM*.
For CCN(CC)c1ccc(/C=C/C2=C3C=CC=CC3NC=C2)cc1 (stereo unspecified) the results were PINK1 modulator 1%.
COc1ccc(-n2c(-c3ccc(Br)cc3)c[n+]3c2CCc2ccccc2-3)cc1 was read as PINK1 modulator 28µM*, Nrf2 ARE act 8%, Epigenetic derep 16%, A549 tox -16% and Nrf2 inh 8.2µM*.
For CCOc1nc2c(c(=O)n(C)c(=O)n2C)n1Cc1ccccc1Cl the results were PINK1 modulator 2%[38.3 µM], Nrf2 ARE act 0%, Epigenetic derep 1%, A549 tox -11% and Nrf2 inh 18µM*.
For Cc1ccc(-n2nnnc2SCC(=O)N2CCc3ccccc3C2)c(C)c1 the results were PINK1 modulator -8%[38.3 µM], Nrf2 ARE act 0%, Epigenetic derep -1%, A549 tox -8% and Nrf2 inh 16µM*.
`Brc1ccc2nc(SCCOc3ccccc3)[nH]c2c1` gave PINK1 modulator inconclusive, Nrf2 ARE act 0%, Epigenetic derep -1%, A549 tox -1% and Nrf2 inh -3%.
For CCOc1cc(C)c(-c2onc(C(F)(F)F)c2-c2csc(C)n2)c(O)c1 the results were PINK1 modulator 19%[38.3 µM], Nrf2 ARE act 2%, Epigenetic derep 0%, A549 tox 26µM* and Nrf2 inh inconclusive.
COc1ccc(/C=C/c2nc(C#N)c(N3CCCCC3)o2)cc1OC was read as PINK1 modulator -1%, Nrf2 ARE act 7%, Epigenetic derep 7%, A549 tox -3% and Nrf2 inh -21%.
Cc1cccc(CNC(=O)c2cnn(-c3nccc(-c4cccs4)n3)c2C(C)C)n1 was read as PINK1 modulator -1%.
